The full ranking holds about 33,000 sequences; the median of “E-score (-0.5 to 0.5)” is about -0.016, and the highest 2% start at about 0.32. The entries come from a sample that favours the highest values as a whole.

In this assay the target is T1, Stp1 (UniProt B3LFK1).
T1 sequence: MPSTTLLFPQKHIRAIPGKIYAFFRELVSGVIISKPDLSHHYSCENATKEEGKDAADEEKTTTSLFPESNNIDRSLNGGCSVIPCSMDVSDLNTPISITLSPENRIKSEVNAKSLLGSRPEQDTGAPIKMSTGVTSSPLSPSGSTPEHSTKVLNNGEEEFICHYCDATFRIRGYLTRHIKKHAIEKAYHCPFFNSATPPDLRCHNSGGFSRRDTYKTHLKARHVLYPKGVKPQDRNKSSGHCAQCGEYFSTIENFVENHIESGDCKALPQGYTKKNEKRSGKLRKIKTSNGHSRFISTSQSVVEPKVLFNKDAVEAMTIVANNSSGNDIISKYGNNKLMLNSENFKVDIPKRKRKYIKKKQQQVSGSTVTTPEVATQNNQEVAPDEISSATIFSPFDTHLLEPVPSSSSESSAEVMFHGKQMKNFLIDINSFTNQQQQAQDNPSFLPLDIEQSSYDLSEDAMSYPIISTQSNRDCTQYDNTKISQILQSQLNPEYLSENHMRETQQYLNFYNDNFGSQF
The experiment in a line: PBM E-score (8-mer binding enrichment) (E-score (-0.5 to 0.5)); higher = stronger / more preferred TF binding. Conditions: protein concentration: 200 nM; construct: GST-full length. How it is done:
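Universal 'all 10-mer' protein binding microarrays (Agilent AMADID 015681) probed with GST-tagged S. cerevisiae TFs (full-length or DBD) made by in vitro transcription/translation (PURExpress), about 100-200 nM. Bound TF was detected with fluorescent anti-GST. Each ungapped 8-mer (which stands for itself and its reverse complement) is scored by the PBM enrichment score (E-score), a modified Wilcoxon-Mann-Whitney statistic from -0.5 to +0.5, computed with the Universal PBM Analysis Suite. Scale: above 0.35 generally sequence-specific binding.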
For the sequence ATGCCGTG, the “PBM E-score” value came out at 0.484.
The result for ATTAGATA reads 0.11; that for GGAACTTA, -0.0446.
The result for GGGCGCCA reads 0.309; that for AAAACGGA, 0.201.
As to CTGCCGTC, the “PBM E-score” value was 0.299.
Consider ATGCCGAA, for which the “PBM E-score” value stood at 0.311.
As to AACTACGG, the “PBM E-score” value was -0.0064.
As for GACGCGGA, the figure is 0.136; as for ACGCCGTG, 0.485.
AACGAGTT: the “PBM E-score” value was -0.18.
For AACGGCTT, the “PBM E-score” value came to 0.366.
The result for CAATGCCG reads 0.374; that for TAGCAGGA, -0.226; that for CCGCGCCA, 0.252.
As to GCCGTAGC, the “PBM E-score” value was 0.444.
For AAGCACGG, the “PBM E-score” value turned out to be 0.295.
The result for CTCGAAAG reads -0.053.
As for CCGGCAAC, the figure is 0.0817.
For the sequence CGAGGCGA, the “PBM E-score” value was 0.289.
As for GAAGCCGA, the figure is -0.0348; as for AGGGCGAA, -0.0283; as for CACCGCGC, 0.166.
The result for CCCACGGA reads 0.00496; that for CGGCTCTA, 0.425.
On to ATAGTTCG, for which the “PBM E-score” value worked out at 0.0223.
On to AATATGCG, for which the “PBM E-score” value was 0.114.
Regarding ATCGAAGA, the “PBM E-score” value was 0.171.
The result for GCATAGAA reads 0.133; that for AGCCTTAC, -0.022; that for CGGCACCA, 0.462.
On to AACGCGCT, for which the “PBM E-score” value was 0.0273.
As for ACGCGCGG, the figure is 0.316.
Turning to ATGTGGCC, the “PBM E-score” value was found to be 0.0349.
The result for CACGCATC reads 0.0489.
The result for AGTTCGCC reads 0.159; that for ACGCCTCA, 0.313.
The result for AGCGGAAC reads -0.0267; that for AGCGGCAT, 0.406.
On to GCCTTGCA, for which the “PBM E-score” value is 0.33.
On to GACAATGA, for which the “PBM E-score” value was -0.247.
As for CGGCAATC, the figure is 0.332; as for TCCCAGGA, -0.255.
As for ACAAGCGT, the “PBM E-score” value amounted to -0.135.
With GCTTCATA, the “PBM E-score” value was determined as 0.0285.
For CGTGCCTA, the “PBM E-score” value came out at 0.184.
As for ACAGCTCT, the figure is -0.306; as for AGTGAATG, 0.0894.
Take AAACGGTT: the “PBM E-score” value is -0.155.
The result for GCAGCGCC reads 0.33.
As for AAGGCGGT, the figure is 0.105; as for CAAACGCC, 0.258; as for ACGCGGAC, 0.0606.
For CCGGCTCA, the “PBM E-score” value turned out to be 0.0597.
The result for AGGGCGTG reads -0.0356; that for CGCGCCGC, 0.483; that for AGCGCCGA, 0.321.
The result for AGGCGCGG reads 0.355; that for CCACGTGC, 0.215; that for AACTATCG, -0.203.
Regarding AAGACGCT, the “PBM E-score” value was -0.13.
The result for CTGTAGCC reads 0.041.
As for ATACAGCC, the figure is -0.0239; as for ACCACGGG, -0.0439; as for AAGCTCAA, -0.135.
As for CCGGCGTC, the figure is 0.0446; as for ATTGGTGA, -0.0777.
As for CAGGGCGA, the “PBM E-score” value was 0.0902.
Turning to CGTGCAAC, the “PBM E-score” value was 0.138.
As for GGCCCCCA, the figure is -0.406.
As for GCTTGCCA, the figure is -0.0643.
As to AGATCCTC, the “PBM E-score” value stood at -0.251.
The result for TCGGCGCA reads 0.243; that for CGAGCGGC, 0.416; that for CAAGGCAC, 0.356.
As for ATGCCCTA, the figure is 0.168.
As for AGGGGGCG, the figure is -0.0306.
As to CACTGCCA, the “PBM E-score” value is 0.0847.
With AAAGTATC, the “PBM E-score” value is 0.118.
For AGATTTCC, the “PBM E-score” value was -0.00021.
The result for CGCGGCGA reads 0.451; that for TCATCCGA, 0.0548; that for ACTGCCGG, 0.0822.
As for AAGAACGC, the figure is 0.185.
Regarding GTTAAGAA, the “PBM E-score” value is 0.0825.
As for GACGGGGC, the “PBM E-score” value came out at 0.143.
As for GCACTCGA, the “PBM E-score” value was -0.0637.
